Source: PubChem BioAssay
Hits are enriched below; roughly 3.5% of the tested compounds scored in any of these assays.
MITF primary: inhibitors of human MITF; AlphaScreen MITF homodimerization, bead proximity signal; 650,000 tested, 0.91% active; O75030; inhibition, % at 2.6 µM; in the data active = inhibition above about 50%
Target sequence (O75030 whole entry, looked up): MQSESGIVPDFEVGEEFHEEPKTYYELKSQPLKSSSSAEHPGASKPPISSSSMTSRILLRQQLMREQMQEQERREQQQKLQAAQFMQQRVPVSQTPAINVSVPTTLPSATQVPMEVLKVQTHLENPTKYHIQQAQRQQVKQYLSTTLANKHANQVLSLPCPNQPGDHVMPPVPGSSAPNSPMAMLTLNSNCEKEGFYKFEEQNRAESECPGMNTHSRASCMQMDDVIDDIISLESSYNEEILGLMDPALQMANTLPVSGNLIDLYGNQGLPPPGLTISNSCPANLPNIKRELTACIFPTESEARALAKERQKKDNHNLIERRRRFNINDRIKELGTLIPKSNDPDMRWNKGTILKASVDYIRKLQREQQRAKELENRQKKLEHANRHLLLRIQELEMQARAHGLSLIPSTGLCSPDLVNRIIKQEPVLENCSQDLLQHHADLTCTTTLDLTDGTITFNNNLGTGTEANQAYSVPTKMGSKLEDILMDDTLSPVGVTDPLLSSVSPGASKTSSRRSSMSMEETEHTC
GPR151 activ: activators of human GPR151; PathHunter beta-arrestin GPR151 cells, luminescence; activation, % at 11.2 µM; 650,000 tested, 1% active; in the data active = activation above about 4.9%
TEAD-YAP block: TEAD-YAP interaction inhibition; HEK-TIYL cells, TEAD-Gal4/YAP UAS-luciferase luminescence; inhibition, % at 9.12 µM; 640,000 tested, 1.4% active; AID 1259422; in the data active = inhibition above about 32%
FBW7 activator: activators of human E3 ligase FBW7; 650,000 tested, 0.13% active; normalized activity (activation), % at 26.1 µM; AlphaScreen FBW7–phospho-cyclin E peptide binding, activator screen; Q969H0; in the data active = normalized activity above about 1.9%;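 note: purified mutant Fbw7 with reduced substrate affinity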
Hits are given with their value; – = inactive.

SMILES	MITF primary	GPR151 activ	TEAD-YAP block	FBW7 activator
COCCCN=C1NN=C(c2cc(C)n(Cc3ccco3)c2C)CS1	–	–	46	–
CN1CCN(c2ccc(-c3nc4ccc(C(N)=O)cc4s3)cc2)CC1	–	–	44.2	–
C(=N\Nc1nc2ccccc2[nH]1)/c1ccccn1	–	–	95.5	–
Cc1cc(/C=C2\Sc3ccccc3N2C)cc(C)[n+]1N(C)C	–	–	78	–
NNC(=O)Nc1cccc2nsnc12	–	–	66	–
COc1cccc(C(=O)Nn2c(=S)[nH]c3ccccc3c2=O)c1	–	–	40.1	–
O=S(=O)(NC1CCCC1)c1cccc(-c2nnc(-c3ccccc3)o2)c1	–	–	32.6	–
c1ccc(-n2cnc3c(NCc4nc5ccccc5[nH]4)nc(N4CCN(Cc5ccc6c(c5)OCO6)CC4)nc32)cc1	–	–	71	–
Nc1ccc2nc(SCC(=O)N3CCN(c4ccc(Cl)cc4)CC3)sc2c1	–	–	51	–
Cc1nc2sccn2c1-c1csc(Nc2ccc(O)cc2)n1	–	–	–	–
CCOC(=O)N1CCC(Nc2nc(Nc3ccccc3)nc(OC)n2)CC1	–	–	–	–
CN(CC(=O)NC1(C#N)CCCC1)c1ccccc1	–	–	–	–
CCc1ccc(C(=O)N/N=C(\C)c2ccco2)nc1	–	–	–	–
COc1cc(NS(=O)(=O)c2ccc(NC(C)=O)cc2)c(OC)cc1Cl	–	–	52	–
COc1ccc(Nc2nc(N3CCCC3)c3ccccc3n2)cc1	–	–	37	–
COc1ccccc1N1CCN(c2nc(NCCO)c3cnn(C)c3n2)CC1	–	–	36	–
Clc1cccc(-n2ncc3c(NC4CC4)ncnc32)c1	–	–	–	–
O=C(Nc1nc(CCC(=O)N2CCN(c3ccccc3F)CC2)cs1)NC1CCCCC1	–	–	–	–
Cc1ccc(C)c(-n2c3nc(=O)[nH]c(=O)c-3cc3cc([N+](=O)[O-])ccc32)c1	–	–	57	–
c1ccc(C2=NNC(c3ccccc3)=NN2)cc1	–	–	42	–
COc1ccc(-n2ncc3c(Nc4cc(Cl)ccc4OC)ncnc32)cc1	–	–	41.5	–
O=C1OCC2=C1C(c1ccccc1Br)c1cc3c(cc1N2)OCO3 (configuration not stated)	–	–	39.9	–
O=C(NCc1cccc(C(F)(F)F)c1)c1csc(Nc2ccc(N3CCOCC3)cc2)n1	–	–	51	–
N#C/C(=C(/O)CN1CCC(C(N)=O)CC1)c1nc(-c2ccccc2)cs1	–	–	–	–
C[C@H]1NC(=O)[C@H]2CN(C(=O)c3ccc(C(F)(F)F)cc3)CCN2C1=O	–	–	–	–
SMILES	MITF primary	GPR151 activ	TEAD-YAP block	FBW7 activator
Cc1nc2nc(C)c(Br)c(=O)n2[nH]1	–	–	–	–
CCCn1cc(-c2ccnc(Nc3ccc(-n4cnc(C)n4)cc3)c2)c(-c2ccc(F)cc2)n1	–	–	–	–
N#CCCn1cc(/C=N/O)c(-c2ccccc2)n1	–	–	–	–
CCCC(=O)N1CCCC(c2nnc(-c3ccc4c(c3)OCO4)o2)C1 (configuration not stated)	–	–	–	–
C=CCOC(=O)C1=C(C)OC(N)=C(C#N)C1c1cc2cc(C)ccc2[nH]c1=O (configuration not stated)	–	–	59	–
CN(Cc1ccccc1)S(=O)(=O)c1ccc(NC(=O)/C=C/c2ccc(F)cc2)cc1	–	–	–	–
CCc1ccc(-c2nc(CSCC(=O)NCCN(C)C)c(C)o2)cc1	–	–	38	–
COc1ccc(OC)c(Nc2nnc(-c3cc4cc(Cl)ccc4oc3=O)s2)c1	–	–	–	–
CC(=O)Nc1ccc(/C=N/NC(=O)CN2CCSCC2)cc1	–	–	–	–
CCCCCOc1ccc(N/C(N)=N/c2nc(C)cc(C)n2)cc1	–	–	37	–
CCCCc1cc(C(=O)Cc2csc(C)n2)c(O)cc1O	–	–	–	–
CC(=O)Nc1ccc(NC(=O)c2ccc3nc(Nc4ccc(-n5ccnc5)cc4)sc3c2)cc1	–	–	–	–
CNC(=O)c1ccccc1Nc1cc(Nc2ccc(-c3cncnc3)cc2)ncc1C(F)(F)F	–	–	32	–
COc1ccc(-n2ncc3c(N(C)C4CCCCC4)ncnc32)cc1	–	–	93	–
COC(=O)c1ccc(Cl)c(NS(=O)(=O)c2ccc(OC)c(Cl)c2)c1	–	–	–	–
CC(NC(=O)Cn1nnnc1CN1CCCCCC1)c1cnn(-c2ccccc2)c1 (configuration not stated)	–	–	–	–
N#CC1=C(N)Oc2cc(N)ccc2C1c1cccc([N+](=O)[O-])c1 (configuration not stated)	–	–	40	–
N=c1sc2c(n1CC(=O)c1ccc(F)cc1)CCCC2	–	–	56	–
O=C(NCc1cccc(C(F)(F)F)c1)c1cccc(N2CCC(N3CCOCC3)CC2)n1	–	–	36	–
C/C(=N\NC(=O)C1COc2ccccc2O1)c1ccc(Br)cc1 (configuration not stated)	–	–	38	–
Cc1c(Sc2nnc(-c3ccccc3)n2-c2ccccc2)c(=O)[nH]c2cc3c(cc12)OCO3	–	–	–	–
O=C(Nn1c(C2CC2)nc2cc(Cl)ccc2c1=O)c1ccccc1	–	–	53	–
CCc1ccc(NC(=O)c2cnn3ccccc23)cc1	–	–	89.4	–
O=C(Nc1ccncc1)C1CCN(C(=O)C(O)c2ccc(Br)cc2F)CC1 (configuration not stated)	–	–	–	–
O=C(CSc1ncn[nH]1)c1ccc(O)cc1O	–	–	–	–
SMILES	MITF primary	GPR151 activ	TEAD-YAP block	FBW7 activator
COc1ccc(Br)cc1/C=c1\sc2nnc(-c3ccccc3)n2c1=O	–	–	–	–
O=C(c1ccc2c(c1)OCCO2)c1ccccc1Br	–	–	–	–
CCC(CC)c1nnc(NC(=O)c2cc3ccccc3o2)s1	–	–	–	–
O=C(NCc1ccc(Cl)c(Cl)c1)c1ccc2c(=O)n(Cc3ccco3)c(=S)[nH]c2c1	–	–	–	–
O=C1CCCCN1c1cccc(NS(=O)(=O)c2ccccc2)c1	–	–	–	–
CC(C)NC(=O)c1ccc(N(C)S(=O)(=O)c2ccccc2)cc1	–	–	–	–
OCc1nc2ccc(Cc3ccc4nc(CO)[nH]c4c3)cc2[nH]1	–	–	–	–
COc1ccc(CN2CCCC(N3CCN(c4ccccc4OC)CC3)C2)cc1O (configuration not stated)	–	–	–	–
CSc1ccc(C2C(C#N)=C(N)N(c3ccc(S(N)(=O)=O)cc3)C3=C2C(=O)CCC3)cc1 (configuration not stated)	–	–	–	–
O=C1CC(N2CCN(c3cccc(Cl)c3)CC2)C(=O)N1c1ccc(Cl)cc1Cl (configuration not stated)	–	–	–	–
